According to the supplement of paper PMC3545927:
This is one part of the list. The true hit rate is not given.

Target: furin, P09958
Test: furin cleavage Z-score vs untreated control; higher = more cleavage, active = 3.5 or more, inactive = 1 or less, 8 variable residues between constant flanks
Outline: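 The cleavage Z-score was derived for purified furin acting on 8-mer peptides held on magnetic beads and fused to a cDNA oligonucleotide. Digests lasted 7.5, 15 or 30 min at 1:10 enzyme:substrate in 50 mM HEPES pH 7.5 with CaCl2 and NaCl. Sequencing counts of released DNA, log-transformed against furin-free reactions, were lowess-adjusted and scaled by median absolute deviation.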

Chain of furin, P09958 (P09958 whole entry): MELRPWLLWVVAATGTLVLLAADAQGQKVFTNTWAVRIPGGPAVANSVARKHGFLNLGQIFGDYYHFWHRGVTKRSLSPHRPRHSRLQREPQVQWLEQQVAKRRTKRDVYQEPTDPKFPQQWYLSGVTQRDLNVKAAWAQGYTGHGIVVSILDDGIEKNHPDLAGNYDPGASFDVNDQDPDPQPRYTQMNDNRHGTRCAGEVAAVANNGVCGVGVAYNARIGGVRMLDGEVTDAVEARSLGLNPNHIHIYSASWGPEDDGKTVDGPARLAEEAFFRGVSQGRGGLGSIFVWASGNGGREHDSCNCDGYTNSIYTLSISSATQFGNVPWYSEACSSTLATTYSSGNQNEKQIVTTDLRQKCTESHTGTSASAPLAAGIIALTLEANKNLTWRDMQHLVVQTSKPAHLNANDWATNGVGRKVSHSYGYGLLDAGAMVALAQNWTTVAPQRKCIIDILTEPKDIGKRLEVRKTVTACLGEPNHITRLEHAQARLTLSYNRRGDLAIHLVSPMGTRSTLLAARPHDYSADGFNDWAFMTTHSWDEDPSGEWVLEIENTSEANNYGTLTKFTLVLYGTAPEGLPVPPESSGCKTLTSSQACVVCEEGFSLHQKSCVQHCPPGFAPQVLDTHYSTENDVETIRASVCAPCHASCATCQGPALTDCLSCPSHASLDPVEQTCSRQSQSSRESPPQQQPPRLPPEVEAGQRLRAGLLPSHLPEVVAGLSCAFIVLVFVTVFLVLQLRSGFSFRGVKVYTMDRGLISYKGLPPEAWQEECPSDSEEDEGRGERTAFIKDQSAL

Row | Sequence | furin cleavage Z-score (7.5 min) | furin cleavage Z-score (15 min) | furin cleavage Z-score (30 min)
1 | CASTPCSAVLAGNASASA [HC2550] | -1.46 (inactive) | -0.0198 (inactive) | -0.52 (inactive)
2 | CARAKRNAVLAGNASASA [FS-2545] | 6.45 (active) | 7.8 (active) | 6.91 (active)
3 | CARAKRFLRKAGNASASA [FS-1992] | 4.11 (active) | 4.74 (active) | 7.62 (active)
4 | CARAKRFASLAGNASASA [FS-2635] | 4.64 (active) | 6.47 (active) | 8.89 (active)
5 | CATTVRLRAYAGNASASA [HC928] | 0.53 (inactive) | 0.398 (inactive) | -0.429 (inactive)
6 | CAVQAWKSKKAGNASASA [HC1473] | 0.322 (inactive) | 1.5 | -0.486 (inactive)
7 | CARIRRMADAAGNASASA [FS-2339] | 8.4 (active) | 10.5 (active) | 8.11 (active)
8 | CARIRRMWNDAGNASASA [FS-2955] | 3.22 | 2.6 | 4.32 (active)
9 | CARDVRLVDAAGNASASA [FS-2655] | -0.899 (inactive) | -0.757 (inactive) | 0.398 (inactive)
10 | CARMMRPVSDAGNASASA [FS-1753] | -0.43 (inactive) | 0.272 (inactive) | -0.677 (inactive)
11 | CARSGRSANAAGNASASA [FS-2522] | 1.32 | 0.616 (inactive) | 1.79
12 | CAREDRDVNDAGNASASA [FS-2393] | -1.02 (inactive) | -2.7 (inactive) | 0.632 (inactive)
13 | CARMRRYADAAGNASASA [FS-2355] | 5.77 (active) | 7.7 (active) | 6.66 (active)
14 | CATDCFRKHPAGNASASA [HC452] | 0.56 (inactive) | -0.196 (inactive) | 1.34
15 | CAYLKGKWVPAGNASASA [HC549] | 0.545 (inactive) | -0.258 (inactive) | -0.41 (inactive)
16 | CAMEECSQHPAGNASASA [HC1779] | -0.177 (inactive) | -0.782 (inactive) | 2.64
17 | CARCKRDCLEAGNASASA [FS-1996] | 9.7 (active) | 9.34 (active) | 8.23 (active)
18 | CARCKRTVLDAGNASASA [FS-2482] | 0.324 (inactive) | 1.14 | 3.14
19 | CARKKRSTGVAGNASASA [FS-2694] | 8.73 (active) | 11.5 (active) | 10.3 (active)
20 | CARCVRDCDPAGNASASA [FS-3243] | 0.0718 (inactive) | 1.92 | 2.77
21 | CARCRRGFGVAGNASASA [FS-1849] | 0.0621 (inactive) | 1.42 | 1.48
22 | CARCKRGMKKAGNASASA [FS-1818] | 0.324 (inactive) | 0.604 (inactive) | 3.09
23 | CARKKRTLRGAGNASASA [FS-2037] | 5.12 (active) | 8.31 (active) | 6.62 (active)
24 | CARCKRGTGVAGNASASA [FS-2898] | 6.24 (active) | 6.78 (active) | 5.78 (active)
25 | CAEVVTSTGVAGNASASA [HC2236] | 0.288 (inactive) | -1.6 (inactive) | -0.142 (inactive)
